Activity calls are given as the source filed them.
How the values were obtained:
[1] = system: PRMT1 (protein arginine N-methyltransferase 1); assay: PRMT1 binders on small-molecule microarrays, primary screen, biochemical, small-molecule microarray, 635 nm fluorescence (AID 1088); conditions: small-molecule microarray binding, higher = more signal;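 note: binding of Prmt1 protein to compounds spotted on small-molecule microarray slides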
[2] = yeast growth modulation, basal conditions, primary screen, YJM789 clinical isolate, OD600, 24 h (AID 1089);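 note: growth of clinical yeast isolate S. cerevisiae YJM 789 seeded 1000 cells per well; test concentration not given here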; conditions: S. cerevisiae YJM789 growth, higher = more signal, called active from +8 up or from −8 down
[3] = fission yeast growth modulation, primary screen, strain 972, OD600, 24 h, no modulator (AID 1090);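 note: basal condition with compound alone and no growth modifier present; test concentration not given here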; conditions: S. pombe 972 growth, higher = more signal, called active from +8 up or from −8 down
[4] = S. cerevisiae growth modulation with rapamycin, primary screen, strain BY4716, OD600, 96 h (AID 1091); conditions: higher = more signal, called active from +8 up or from −8 down; note: test concentration not given here
[5] = molecular target: Torsin-1A-interacting protein 2 (Homo sapiens) (UniProt Q8NFQ8); assay: LULL1 binders on small-molecule microarray, primary screen, cell lysate, human LULL1 lysate, 635/667 nm fluorescence (AID 1092); conditions: hLULL1 lysate binding, 635 nm fluorescence, higher = more signal;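 note: probe is lysate of COS7 cells overexpressing human LULL1; score merges per-feature 667 nm fluorescence with signal-to-noise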
Sequence of Torsin-1A-interacting protein 2 (Homo sapiens) (Q8NFQ8 whole entry, looked up): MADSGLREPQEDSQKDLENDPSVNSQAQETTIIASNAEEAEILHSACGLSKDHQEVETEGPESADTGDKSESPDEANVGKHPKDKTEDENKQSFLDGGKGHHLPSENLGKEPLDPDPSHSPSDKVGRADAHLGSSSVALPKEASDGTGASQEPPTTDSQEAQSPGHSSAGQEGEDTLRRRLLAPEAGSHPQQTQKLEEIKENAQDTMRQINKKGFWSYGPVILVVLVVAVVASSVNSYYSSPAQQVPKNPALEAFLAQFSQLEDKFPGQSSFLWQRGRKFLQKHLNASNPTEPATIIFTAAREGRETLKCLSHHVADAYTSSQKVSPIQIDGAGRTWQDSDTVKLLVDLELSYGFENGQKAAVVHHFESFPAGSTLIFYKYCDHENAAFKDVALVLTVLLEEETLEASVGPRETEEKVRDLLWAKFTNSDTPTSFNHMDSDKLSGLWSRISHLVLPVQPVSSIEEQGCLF

[6] = E. coli growth modulation, two-sided OD650, primary screen, E. coli filamentation project, strain DRC41, 24 h (AID 1093); conditions: OD650, 24 h, higher = more signal, called active from +8 up or from −8 down;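 note: MC1000 strain lacking acrAB efflux and sulA so SOS filamentation is blocked; test concentration not given here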
[7] = small-molecule microarray binders of probe aLefty2, primary screen, biochemical, biotinylated probe, 635/667 nm fluorescence (AID 1094); conditions: higher = more signal;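 note: score merges spot fluorescence near 667 nm with spot signal-to-noise ratio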
[8] = system: Noggin (protein binding on small-molecule microarray); assay: Noggin binders on small-molecule microarray, primary screen, biochemical, 635/667 nm fluorescence (AID 1095); conditions: 635 nm fluorescence, higher = more signal;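 note: score merges 667 nm feature fluorescence with signal to noise over triplicate slides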
[9] = molecular target: Neurogenic locus notch homolog protein 3 (Homo sapiens) (UniProt Q9UM47); assay: NOTCH3 binders on small-molecule microarray, primary screen, biochemical, 635/667 nm fluorescence (AID 1096); conditions: NOTCH3 binding, 635 nm fluorescence, higher = more signal
Sequence of Neurogenic locus notch homolog protein 3 (Homo sapiens) (Q9UM47 whole entry, looked up): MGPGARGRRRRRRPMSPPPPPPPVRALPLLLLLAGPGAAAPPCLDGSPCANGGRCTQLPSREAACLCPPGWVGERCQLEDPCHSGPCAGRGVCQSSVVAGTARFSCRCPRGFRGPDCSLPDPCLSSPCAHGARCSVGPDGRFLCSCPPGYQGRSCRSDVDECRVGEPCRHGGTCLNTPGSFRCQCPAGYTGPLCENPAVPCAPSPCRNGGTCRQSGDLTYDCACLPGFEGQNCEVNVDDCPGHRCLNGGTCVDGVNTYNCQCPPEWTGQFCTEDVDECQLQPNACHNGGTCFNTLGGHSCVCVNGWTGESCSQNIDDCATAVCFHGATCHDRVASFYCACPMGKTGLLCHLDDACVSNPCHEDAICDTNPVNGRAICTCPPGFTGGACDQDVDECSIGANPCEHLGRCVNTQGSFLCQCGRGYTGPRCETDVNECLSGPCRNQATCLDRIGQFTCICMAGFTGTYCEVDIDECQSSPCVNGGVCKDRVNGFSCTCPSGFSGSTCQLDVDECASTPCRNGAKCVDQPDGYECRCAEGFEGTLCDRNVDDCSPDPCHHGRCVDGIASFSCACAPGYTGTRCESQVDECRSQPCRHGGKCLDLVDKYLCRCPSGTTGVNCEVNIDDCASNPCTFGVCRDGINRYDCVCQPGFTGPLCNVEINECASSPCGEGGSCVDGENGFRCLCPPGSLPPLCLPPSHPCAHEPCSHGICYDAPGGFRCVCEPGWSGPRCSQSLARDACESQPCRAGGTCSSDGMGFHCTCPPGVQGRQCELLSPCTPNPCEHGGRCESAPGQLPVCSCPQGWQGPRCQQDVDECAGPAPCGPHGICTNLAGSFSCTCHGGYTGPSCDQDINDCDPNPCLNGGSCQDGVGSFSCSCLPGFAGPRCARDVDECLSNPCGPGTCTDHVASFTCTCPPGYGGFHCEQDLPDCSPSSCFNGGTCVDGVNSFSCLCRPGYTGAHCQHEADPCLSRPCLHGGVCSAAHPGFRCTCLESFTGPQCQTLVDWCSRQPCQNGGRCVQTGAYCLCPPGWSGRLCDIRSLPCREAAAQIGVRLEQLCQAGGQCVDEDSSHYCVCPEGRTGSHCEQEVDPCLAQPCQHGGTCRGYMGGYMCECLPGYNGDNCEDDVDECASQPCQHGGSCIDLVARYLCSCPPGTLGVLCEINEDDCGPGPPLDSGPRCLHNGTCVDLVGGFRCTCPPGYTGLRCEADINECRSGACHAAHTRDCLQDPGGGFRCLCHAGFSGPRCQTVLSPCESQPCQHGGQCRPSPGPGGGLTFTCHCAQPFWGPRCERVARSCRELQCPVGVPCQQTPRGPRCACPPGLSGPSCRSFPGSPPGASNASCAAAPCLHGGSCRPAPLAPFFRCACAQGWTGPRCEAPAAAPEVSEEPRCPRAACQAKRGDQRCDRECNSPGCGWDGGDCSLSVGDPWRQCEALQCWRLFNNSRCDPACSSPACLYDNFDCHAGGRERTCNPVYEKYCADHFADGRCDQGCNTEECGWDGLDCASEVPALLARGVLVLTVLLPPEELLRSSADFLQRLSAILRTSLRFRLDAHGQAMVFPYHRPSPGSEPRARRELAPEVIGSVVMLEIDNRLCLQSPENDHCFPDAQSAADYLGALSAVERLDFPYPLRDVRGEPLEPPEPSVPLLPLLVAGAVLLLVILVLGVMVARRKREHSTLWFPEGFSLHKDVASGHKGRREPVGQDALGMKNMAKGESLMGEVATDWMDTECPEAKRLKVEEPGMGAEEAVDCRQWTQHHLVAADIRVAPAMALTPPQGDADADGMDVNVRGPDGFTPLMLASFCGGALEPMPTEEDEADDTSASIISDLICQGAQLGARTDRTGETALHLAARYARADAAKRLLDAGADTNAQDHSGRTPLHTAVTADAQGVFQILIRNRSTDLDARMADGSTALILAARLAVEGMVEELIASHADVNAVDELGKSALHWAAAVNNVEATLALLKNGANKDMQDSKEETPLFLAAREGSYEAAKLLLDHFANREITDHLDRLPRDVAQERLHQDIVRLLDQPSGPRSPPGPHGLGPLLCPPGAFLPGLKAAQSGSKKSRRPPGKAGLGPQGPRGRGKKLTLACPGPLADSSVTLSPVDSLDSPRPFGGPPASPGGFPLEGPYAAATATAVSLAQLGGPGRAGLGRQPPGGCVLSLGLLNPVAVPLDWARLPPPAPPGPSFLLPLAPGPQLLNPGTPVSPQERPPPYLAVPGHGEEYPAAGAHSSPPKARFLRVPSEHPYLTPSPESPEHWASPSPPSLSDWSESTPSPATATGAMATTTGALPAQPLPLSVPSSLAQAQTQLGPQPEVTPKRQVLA

[10] = small-molecule microarray binders of probe aEGFR, primary screen, biochemical, biotinylated probe, 635/667 nm fluorescence (AID 1097); conditions: higher = more signal;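 note: probe is a biotinylated anti-EGFR antibody binding compounds printed on slides; score combines fluorescence near 667 nm and signal to noise of each spot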
[11] = system: Plasmodium falciparum Sir2 (PF13_0152, Sir2A); assay: pfSir2 binders on small-molecule microarrays, primary screen, biochemical, small-molecule microarray, 635 nm fluorescence (AID 1098); conditions: small-molecule microarray binding, fluorescence 635 nm; higher = more signal;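 note: score merges spot fluorescence intensity with its signal-to-noise ratio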
[12] = small-molecule microarray binders of probe aDKK1, primary screen, biochemical, biotinylated probe, 635/667 nm fluorescence (AID 1099); conditions: higher = more signal;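 note: score merges 667nm spot fluorescence with signal to noise across triplicate slides; reference of the scale not given here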
[13] = small-molecule microarray binders of probe aCHRDL2, primary screen, biochemical, biotinylated probe, 635/667 nm fluorescence (AID 1100); conditions: higher = more signal
[14] = splicing luciferase reporter signal modulators, primary screen, spliceosome inhibition project, cell-based, HEK293, splice +/- reporter (AID 1101); conditions: luminescence, 24 h, higher = more signal, called active from +8 up or from −8 down;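 note: HEK293 cells carrying a splicing-competent luciferase reporter gene; test concentration not given here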
[15] = molecular target: Fibroblast growth factor 10 (Homo sapiens) (UniProt O15520); assay: FGF10 binders on small-molecule microarrays, primary screen, biochemical, small-molecule microarray, 635 nm fluorescence (AID 1102); conditions: FGF10 binding, fluorescence 635 nm, higher = more signal
Sequence of Fibroblast growth factor 10 (Homo sapiens) (O15520 whole entry, looked up): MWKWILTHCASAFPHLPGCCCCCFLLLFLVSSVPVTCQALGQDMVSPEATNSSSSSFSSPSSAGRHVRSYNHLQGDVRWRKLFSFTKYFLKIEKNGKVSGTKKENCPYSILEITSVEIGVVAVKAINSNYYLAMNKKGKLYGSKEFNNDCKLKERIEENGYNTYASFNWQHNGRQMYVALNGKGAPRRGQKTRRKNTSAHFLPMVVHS

[16] = system: glycogen synthase kinase-3 (GSK3A per assay name; protocol says GSK3B); assay: GSK3 binders on small-molecule microarrays, primary screen, biochemical, small-molecule microarray, 635 nm fluorescence, GSK3A (AID 1103); conditions: small-molecule microarray binding, fluorescence 635 nm; higher = more signal; note: the record names both GSK3A and GSK3B
[17] = molecular target: Epidermal growth factor receptor (Homo sapiens) (UniProt P00533); assay: EGFR binders on small-molecule microarrays, primary screen, biochemical, small-molecule microarray, 635 nm fluorescence (AID 1104); conditions: EGFR binding, higher = more signal;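 note: score merges 667 nm emission intensity with spot signal to noise over triplicate slides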
Sequence of Epidermal growth factor receptor (Homo sapiens) (P00533 whole entry, looked up): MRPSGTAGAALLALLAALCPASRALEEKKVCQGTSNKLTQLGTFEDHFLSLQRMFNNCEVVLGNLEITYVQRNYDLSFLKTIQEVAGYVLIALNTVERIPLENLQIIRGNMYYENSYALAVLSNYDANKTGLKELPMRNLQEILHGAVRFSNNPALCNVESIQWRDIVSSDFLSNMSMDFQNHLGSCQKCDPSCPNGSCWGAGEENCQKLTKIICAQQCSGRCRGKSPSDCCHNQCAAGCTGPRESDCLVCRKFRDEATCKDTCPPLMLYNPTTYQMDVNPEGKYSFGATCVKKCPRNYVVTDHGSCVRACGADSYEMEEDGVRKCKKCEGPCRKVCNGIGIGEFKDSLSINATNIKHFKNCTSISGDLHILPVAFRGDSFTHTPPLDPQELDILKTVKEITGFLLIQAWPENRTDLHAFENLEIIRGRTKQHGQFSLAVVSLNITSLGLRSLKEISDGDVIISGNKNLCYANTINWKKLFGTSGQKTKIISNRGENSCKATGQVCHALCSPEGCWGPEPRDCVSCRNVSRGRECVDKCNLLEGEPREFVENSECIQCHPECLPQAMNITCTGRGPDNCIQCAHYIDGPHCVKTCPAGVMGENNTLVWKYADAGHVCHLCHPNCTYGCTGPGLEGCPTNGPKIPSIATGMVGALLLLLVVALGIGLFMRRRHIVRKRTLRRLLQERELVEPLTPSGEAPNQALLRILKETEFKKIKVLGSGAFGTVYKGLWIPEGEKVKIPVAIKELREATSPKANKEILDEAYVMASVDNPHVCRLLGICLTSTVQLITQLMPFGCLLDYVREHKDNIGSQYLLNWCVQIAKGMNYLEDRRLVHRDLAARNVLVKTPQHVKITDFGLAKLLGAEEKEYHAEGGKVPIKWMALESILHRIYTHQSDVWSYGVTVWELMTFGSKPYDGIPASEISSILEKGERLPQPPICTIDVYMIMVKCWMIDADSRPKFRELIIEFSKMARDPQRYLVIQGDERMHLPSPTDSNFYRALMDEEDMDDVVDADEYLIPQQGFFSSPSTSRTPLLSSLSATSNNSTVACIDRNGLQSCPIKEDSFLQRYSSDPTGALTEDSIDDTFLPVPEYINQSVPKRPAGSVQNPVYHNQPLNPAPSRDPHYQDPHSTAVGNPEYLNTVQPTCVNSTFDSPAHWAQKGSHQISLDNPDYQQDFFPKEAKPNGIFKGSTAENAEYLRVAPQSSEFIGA

[18] = molecular target: Follistatin-related protein 3 (Homo sapiens) (UniProt O95633); assay: FSTL3 binders on small-molecule microarrays, primary screen, biochemical, small-molecule microarray, 635 nm fluorescence (AID 1105); conditions: FSTL3 binding, higher = more signal;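 note: score merges emission near 667 nm and signal to noise per printed spot across three slides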
Sequence of Follistatin-related protein 3 (Homo sapiens) (O95633 whole entry, looked up): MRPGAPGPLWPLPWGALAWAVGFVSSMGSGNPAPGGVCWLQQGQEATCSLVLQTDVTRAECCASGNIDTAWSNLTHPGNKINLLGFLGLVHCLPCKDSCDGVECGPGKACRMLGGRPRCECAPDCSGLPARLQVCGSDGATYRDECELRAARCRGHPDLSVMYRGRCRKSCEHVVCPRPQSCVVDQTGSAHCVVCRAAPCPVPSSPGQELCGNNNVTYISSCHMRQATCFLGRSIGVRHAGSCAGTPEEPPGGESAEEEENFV

[19] = molecular target: Dickkopf-related protein 1 (Homo sapiens) (UniProt O94907); assay: DKK1 binders on small-molecule microarrays, primary screen, biochemical, small-molecule microarray, 635 nm fluorescence scan (AID 1106); conditions: DKK1 binding, higher = more signal;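 note: score merges emission near 667 nm with signal to noise over three replicate slides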
Sequence of Dickkopf-related protein 1 (Homo sapiens) (O94907 whole entry, looked up): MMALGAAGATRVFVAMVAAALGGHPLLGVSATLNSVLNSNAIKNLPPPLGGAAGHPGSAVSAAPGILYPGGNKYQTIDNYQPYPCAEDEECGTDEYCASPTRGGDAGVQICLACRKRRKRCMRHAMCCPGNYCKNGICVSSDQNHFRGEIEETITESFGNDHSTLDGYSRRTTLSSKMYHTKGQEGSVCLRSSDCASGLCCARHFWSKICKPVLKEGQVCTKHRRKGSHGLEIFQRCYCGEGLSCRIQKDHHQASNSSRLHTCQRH

[20] = system: Inhibin beta A chain (activin A); assay: INHBA (activin A) binders on microarrays, primary screen, biochemical, small-molecule microarray, 635 nm fluorescence scan (AID 1107); conditions: small-molecule microarray binding, higher = more signal;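 note: mouse activin A protein probed at 4.33 µg/mL on printed slides; score merges bound-protein fluorescence near 667 nm with spot signal-to-noise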

Compound | composite z-score [1] | z-score [2] | z-score [3] | z-score [4] | composite z-score [5] | z-score [6] | composite z-score [7] | composite z-score [8] | composite z-score [9] | composite z-score [10] | composite z-score [11] | composite z-score [12] | composite z-score [13] | z-score [14] | composite z-score [15] | composite z-score [16] | composite z-score [17] | composite z-score [18] | composite z-score [19] | composite z-score [20]
O=C1[C@H]2[C@H]3[C@H](O)[C@H](O)CC(=NOC[C@@H](O)COCc4ccco4)[C@H]3CC[C@H]2C(=O)N1c1cccc(Oc2ccccc2)c1 | -0.267 | -0.19 (inactive) | 0.549 (inactive) | -0.502 (inactive) | -0.306 | 0.354 (inactive) | -0.172 | 1.55 | -0.413 | -0.174 | 0.846 | -0.317 | 0.166 | -0.716 (inactive) | -0.86 | -0.686 | -0.249 | -0.65 | -0.547 | 0.624
COc1ccc(O[C@H]2C=C[C@@H](c3ccccc3)O[C@@H]2COC(=O)CCC(C)=NO[C@@H](C)c2cc(-c3c(C)cc(C)cc3C)no2)cc1 | -0.225 | -0.843 (inactive) | 1.09 (inactive) | -0.159 (inactive) | -0.687 | -0.312 (inactive) | -0.219 | -0.916 | -2.17 | -0.214 | -0.0775 | -0.344 | 0.268 | -0.398 (inactive) | -1.05 | -2.04 | -0.747 | -1.39 | -0.872 | 0.934
CC(CCC(=O)OC[C@H]1O[C@H](C#Cc2ccccc2)C=C[C@@H]1Oc1ccc(C)cc1)=NOC[C@@H](O)COCc1ccco1 | -0.25 | 0.594 (inactive) | 0.134 (inactive) | 0.108 (inactive) | -0.486 | 0.147 (inactive) | -0.356 | -3.08 | -1.76 | -0.428 | 1.33 | -0.627 | -0.044 | -0.0928 (inactive) | -3.07 | -1.25 | -3.58 | -3.18 | -2.09 | -2.69
NCCCCCNC(=O)[C@@H]1C[C@@H]2C(=O)N3CCC[C@H]3C(=O)N2[C@@H]1c1cccc(OCCO)c1 | 1.35 | -0.486 (inactive) | -0.703 (inactive) | -0.652 (inactive) | 1.41 | -0.104 (inactive) | 0.948 | 0.989 | 0.613 | 0.364 | 0.963 | 1.61 | 0.948 | -0.298 (inactive) | 0.506 | 0.821 | 0.515 | 0.984 | 1.17 | 1.63
CC(C)NC(=O)[C@@]1(c2ccc([N+](=O)[O-])cc2)CC(=O)N(CC23CC4CC(CC(C4)C2)C3)[C@@H]1c1ccc(CO)cc1I | 1.52 | 0.151 (inactive) | 0.168 (inactive) | 5.83 (inactive) | 2.53 | -0.525 (inactive) | 0.448 | 0.176 | 0.341 | 0.0743 | 0.504 | 0.921 | 0.197 | 0.278 (inactive) | 0.0738 | 1.12 | 0.353 | 0.252 | 0.208 | 0.197
COCC1=C2[C@@H](CCc3ccccc3)OB(O)C[C@@H]2n2c(=O)n(-c3ccccc3)c(=O)n2C1 | -0.162 | 0.114 (inactive) | -0.591 (inactive) | -0.644 (inactive) | 0.332 | 0.203 (inactive) | -0.166 | 0.264 | -0.26 | -0.145 | 0.48 | -0.32 | -0.448 | 0.184 (inactive) | 0.511 | -0.114 | 0.492 | 0.444 | 0.374 | 0.632
CCc1cc2c(nc1CC)CCN(CCC(C)=NOC[C@@H](O)[C@H]1O[C@@H]3OC(C)(C)O[C@@H]3[C@H]1O)C2 | 0.85 | -1.63 (inactive) | 0.24 (inactive) | -0.282 (inactive) | 0.767 | 0.71 (inactive) | -0.175 | 0.276 | 0.0003 | -0.0343 | 0.569 | -0.54 | -0.32 | -0.173 (inactive) | 0.123 | 0.175 | 0.352 | 0.285 | 0.453 | 0.963
COc1ccc(O[C@H]2C=C[C@@H](c3ccccc3)O[C@@H]2COC(=O)CCC(C)=NOC(C)CN2CCCCc3nc(C)c(C)cc32)cc1 (stereo not given in full) | -0.285 | -0.258 (inactive) | -1.87 (inactive) | -0.889 (inactive) | 0.283 | 1.14 (inactive) | -0.0769 | 0.294 | -1.33 | -0.0614 | 1.42 | -0.0789 | 0.208 | -0.665 (inactive) | -0.154 | -0.86 | -0.457 | -0.106 | -0.0649 | 1.36
COc1ccccc1CN1C(=O)c2ccccc2[C@@]2(Cc3ccccc3N(C(C)C)C2=O)[C@@H]1c1ccc(CO)cc1 | 0.303 | -1.69 (inactive) | -0.373 (inactive) | -1.34 (inactive) | -0.114 | 1.26 (inactive) | -0.0999 | -0.0723 | -0.186 | -0.194 | 0.139 | -0.119 | 0.414 | -0.938 (inactive) | -0.194 | -0.467 | -0.418 | -0.119 | -0.39 | 0.602
COC(=O)[C@@H]1CC[C@H](C)[C@@H](c2ccc(C)cc2)N1C(=O)c1ccc(C=NOC(C)CN2CCCCc3nc(C)c(C)cc32)cc1 (stereo not given in full) | -0.066 | -0.632 (inactive) | -11.8 (active) | 0.325 (inactive) | -0.0101 | 0.829 (inactive) | -0.0332 | 0.149 | -0.145 | -0.0929 | 0.775 | -0.136 | 0.174 | -0.423 (inactive) | 0.127 | -0.626 | 0.598 | 0.0406 | 0.323 | 1.49

From PubChem BioAssay
